# Results published in publication PMC7862700, “An all-to-all approach to the identification of sequence-specific readers for epigenetic DNA modifications on cytosine”.
# How the values were obtained:
# Test in all cases: DAPPL (digital affinity profiling via proximity ligation, sequencing); 10 mM Tris-HCl pH 7.5, 50 mM NaCl, 1 mM DTT, 4% glycerol, room temperature, 30 min; GST-TFs on glutathione beads, 16-mer random dsDNA library, 0.1% formaldehyde crosslink after washing; high values mean tight binding
# FLI1 = molecular target: T1, FLI1 (Homo sapiens, UniProt Q01543 1-452); details: protein: recombinant; tags: N-terminal GST; dsDNA, one strand shown
# T1 sequence: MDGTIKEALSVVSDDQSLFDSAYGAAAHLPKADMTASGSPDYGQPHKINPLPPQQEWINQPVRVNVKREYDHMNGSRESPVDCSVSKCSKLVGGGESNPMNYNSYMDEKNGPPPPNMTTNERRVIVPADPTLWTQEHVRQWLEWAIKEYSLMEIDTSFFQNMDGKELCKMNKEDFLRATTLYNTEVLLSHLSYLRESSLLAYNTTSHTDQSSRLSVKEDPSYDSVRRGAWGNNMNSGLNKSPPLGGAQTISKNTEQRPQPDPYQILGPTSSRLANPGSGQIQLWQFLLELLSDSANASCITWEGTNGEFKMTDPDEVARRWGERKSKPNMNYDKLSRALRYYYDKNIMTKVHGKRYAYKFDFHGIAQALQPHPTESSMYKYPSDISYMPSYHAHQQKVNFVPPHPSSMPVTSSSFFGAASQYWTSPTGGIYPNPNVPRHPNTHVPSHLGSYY
# Method in brief: (§1)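 Human transcription factors were made in yeast as GST fusions, captured on glutathione beads and barcoded with DNA. With a tag-only sample included, the pool was incubated with 200 nmole of a random double-stranded 16-mer DNA library in Tris/NaCl/DTT/glycerol buffer at room temperature for 30 min, then crosslinked with 0.1% formaldehyde after washing, ligated by proximity, amplified and sequenced. For binding signal, each hexamer's read frequency for a factor is divided by its frequency for the tag-only sample.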
# ELK1 = molecular target: T2, ELK1 (Homo sapiens, UniProt P19419 1-428); details: protein: recombinant; tags: N-terminal GST; dsDNA, one strand shown
# T2 sequence: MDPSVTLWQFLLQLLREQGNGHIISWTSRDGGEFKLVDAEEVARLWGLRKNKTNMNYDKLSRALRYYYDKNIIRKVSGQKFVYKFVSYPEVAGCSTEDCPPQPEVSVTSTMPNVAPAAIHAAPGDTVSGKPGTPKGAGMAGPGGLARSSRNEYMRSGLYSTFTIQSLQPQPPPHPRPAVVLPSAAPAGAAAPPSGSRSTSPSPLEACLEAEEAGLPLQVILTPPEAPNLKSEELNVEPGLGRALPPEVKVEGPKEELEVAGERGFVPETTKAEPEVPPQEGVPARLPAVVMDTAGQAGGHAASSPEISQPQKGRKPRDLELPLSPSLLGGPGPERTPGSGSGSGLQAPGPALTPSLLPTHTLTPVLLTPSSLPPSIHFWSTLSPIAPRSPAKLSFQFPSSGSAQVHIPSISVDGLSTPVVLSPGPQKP
# Method in brief: as §1
# GABPA = molecular target: T3, GABPA (Homo sapiens, UniProt Q06546 1-454); details: protein: recombinant; tags: N-terminal GST; dsDNA, one strand shown
# T3 sequence: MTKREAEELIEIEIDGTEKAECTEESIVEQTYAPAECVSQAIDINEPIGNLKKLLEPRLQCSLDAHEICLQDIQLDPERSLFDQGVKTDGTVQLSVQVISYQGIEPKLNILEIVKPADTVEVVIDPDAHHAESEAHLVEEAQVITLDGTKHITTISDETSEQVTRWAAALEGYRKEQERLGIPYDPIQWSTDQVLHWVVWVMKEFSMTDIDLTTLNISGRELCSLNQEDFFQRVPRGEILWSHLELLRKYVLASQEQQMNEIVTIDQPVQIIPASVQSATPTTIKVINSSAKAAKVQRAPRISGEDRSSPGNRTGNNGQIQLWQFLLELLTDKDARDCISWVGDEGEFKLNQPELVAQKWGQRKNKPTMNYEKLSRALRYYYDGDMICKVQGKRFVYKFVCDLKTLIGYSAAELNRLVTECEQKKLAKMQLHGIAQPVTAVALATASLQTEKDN
# Method in brief: as §1
# ERG = molecular target: T4, ERG (Homo sapiens, UniProt P11308 1-479); details: protein: recombinant; tags: N-terminal GST; dsDNA, one strand shown
# T4 sequence: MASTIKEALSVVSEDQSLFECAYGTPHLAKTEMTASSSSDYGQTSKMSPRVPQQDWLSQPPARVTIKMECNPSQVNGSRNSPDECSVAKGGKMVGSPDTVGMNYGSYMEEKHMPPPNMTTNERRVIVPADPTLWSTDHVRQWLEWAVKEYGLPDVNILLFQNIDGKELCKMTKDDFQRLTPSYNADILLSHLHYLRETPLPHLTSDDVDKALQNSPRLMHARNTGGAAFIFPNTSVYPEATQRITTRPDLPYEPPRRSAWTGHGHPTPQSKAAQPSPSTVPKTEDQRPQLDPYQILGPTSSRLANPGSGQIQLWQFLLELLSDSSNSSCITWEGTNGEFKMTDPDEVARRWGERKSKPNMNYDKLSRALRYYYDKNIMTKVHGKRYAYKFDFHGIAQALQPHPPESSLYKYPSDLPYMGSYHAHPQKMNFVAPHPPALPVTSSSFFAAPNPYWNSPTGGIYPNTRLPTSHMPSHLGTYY
# Method in brief: as §1
# ELF1 = ELF1 (Homo sapiens, UniProt P32519 1-619); details: protein: recombinant; tags: N-terminal GST; dsDNA, one strand shown
# Method in brief: as §1
# EHF = molecular target: T5, EHF (Homo sapiens, UniProt Q9NZC4 1-300); details: protein: recombinant; tags: N-terminal GST; dsDNA, one strand shown
# T5 sequence: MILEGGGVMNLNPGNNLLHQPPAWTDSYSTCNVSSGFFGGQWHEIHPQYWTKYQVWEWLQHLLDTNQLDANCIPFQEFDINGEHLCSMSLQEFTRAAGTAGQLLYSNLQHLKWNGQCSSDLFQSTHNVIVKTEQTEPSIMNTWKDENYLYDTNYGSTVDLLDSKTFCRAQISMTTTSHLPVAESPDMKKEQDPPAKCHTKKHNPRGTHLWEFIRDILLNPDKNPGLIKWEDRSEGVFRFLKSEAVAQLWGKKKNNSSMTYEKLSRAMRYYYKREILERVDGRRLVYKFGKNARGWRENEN
# Method in brief: as §1
# SPI1 = SPI1 (Homo sapiens, UniProt P17947 1-270); details: protein: recombinant; tags: N-terminal GST; dsDNA, one strand shown
# Method in brief: as §1
# SPIB = SPIB (Homo sapiens, UniProt Q01892 1-262); details: protein: recombinant; tags: N-terminal GST; dsDNA, one strand shown
# Method in brief: as §1
# ELK3 = molecular target: T6, ELK3 (Homo sapiens, UniProt P41970 1-407); details: protein: recombinant; tags: N-terminal GST; dsDNA, one strand shown
# T6 sequence: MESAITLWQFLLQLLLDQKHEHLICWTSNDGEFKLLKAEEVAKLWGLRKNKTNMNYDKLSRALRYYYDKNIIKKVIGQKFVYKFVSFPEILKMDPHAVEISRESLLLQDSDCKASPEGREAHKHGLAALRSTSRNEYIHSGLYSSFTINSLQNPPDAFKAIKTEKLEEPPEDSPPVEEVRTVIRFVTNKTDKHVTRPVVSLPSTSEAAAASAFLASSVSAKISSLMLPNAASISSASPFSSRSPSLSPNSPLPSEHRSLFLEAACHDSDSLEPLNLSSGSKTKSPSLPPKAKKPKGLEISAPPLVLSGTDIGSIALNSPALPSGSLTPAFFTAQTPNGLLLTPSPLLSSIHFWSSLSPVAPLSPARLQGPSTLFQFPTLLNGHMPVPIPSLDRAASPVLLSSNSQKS
# Method in brief: as §1
# FEV = molecular target: T7, FEV (Homo sapiens, UniProt Q99581 1-238); details: protein: recombinant; tags: N-terminal GST; dsDNA, one strand shown
# T7 sequence: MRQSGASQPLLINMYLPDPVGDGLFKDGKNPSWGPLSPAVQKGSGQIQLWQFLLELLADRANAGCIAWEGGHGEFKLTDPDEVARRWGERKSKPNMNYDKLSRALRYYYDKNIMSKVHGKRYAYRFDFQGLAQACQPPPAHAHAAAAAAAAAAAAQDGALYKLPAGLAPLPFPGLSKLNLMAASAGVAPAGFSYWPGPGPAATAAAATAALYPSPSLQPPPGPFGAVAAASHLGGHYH
# Method in brief: as §1
# ETV5 = ETV5 (Homo sapiens, UniProt P41161 1-510); details: protein: recombinant; tags: N-terminal GST; dsDNA, one strand shown
# Method in brief: as §1
# HSF1 = HSF1 (Homo sapiens, UniProt Q00613 1-529); details: protein: recombinant; tags: N-terminal GST; chain copies: 3; dsDNA, one strand shown
# Method in brief: as §1
# SPIC = molecular target: T8, SPIC (Homo sapiens, UniProt Q8N5J4 1-248); details: protein: recombinant; tags: N-terminal GST; dsDNA, one strand shown
# T8 sequence: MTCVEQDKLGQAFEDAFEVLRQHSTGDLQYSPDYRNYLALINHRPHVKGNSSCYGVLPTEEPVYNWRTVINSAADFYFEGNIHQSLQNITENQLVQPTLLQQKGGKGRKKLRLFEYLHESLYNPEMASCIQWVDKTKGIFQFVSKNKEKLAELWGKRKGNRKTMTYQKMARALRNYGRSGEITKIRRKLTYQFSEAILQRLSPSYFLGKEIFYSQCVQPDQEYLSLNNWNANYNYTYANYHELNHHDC
# Method in brief: as §1
# ELF4 = ELF4 (Homo sapiens, UniProt Q99607 1-663); details: protein: recombinant; tags: N-terminal GST; dsDNA, one strand shown
# Method in brief: as §1
# ELK4 = molecular target: T9, ELK4 (Homo sapiens, UniProt P28324-2 1-405); details: protein: recombinant; tags: N-terminal GST; dsDNA, one strand shown
# T9 sequence: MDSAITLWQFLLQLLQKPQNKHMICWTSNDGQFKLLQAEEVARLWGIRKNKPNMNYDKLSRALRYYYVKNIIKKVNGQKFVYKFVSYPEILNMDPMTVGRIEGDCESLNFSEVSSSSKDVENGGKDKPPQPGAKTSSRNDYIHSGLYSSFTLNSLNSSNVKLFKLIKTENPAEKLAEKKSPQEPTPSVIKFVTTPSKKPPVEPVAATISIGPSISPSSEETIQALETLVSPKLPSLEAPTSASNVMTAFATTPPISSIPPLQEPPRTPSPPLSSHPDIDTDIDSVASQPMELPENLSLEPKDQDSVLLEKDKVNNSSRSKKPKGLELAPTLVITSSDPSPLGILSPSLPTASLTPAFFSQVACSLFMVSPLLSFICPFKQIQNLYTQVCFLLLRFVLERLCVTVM
# Method in brief: as §1
# ETV2 = molecular target: T10, ETV2 (Homo sapiens, UniProt O00321 1-342); details: protein: recombinant; tags: N-terminal GST; dsDNA, one strand shown
# T10 sequence: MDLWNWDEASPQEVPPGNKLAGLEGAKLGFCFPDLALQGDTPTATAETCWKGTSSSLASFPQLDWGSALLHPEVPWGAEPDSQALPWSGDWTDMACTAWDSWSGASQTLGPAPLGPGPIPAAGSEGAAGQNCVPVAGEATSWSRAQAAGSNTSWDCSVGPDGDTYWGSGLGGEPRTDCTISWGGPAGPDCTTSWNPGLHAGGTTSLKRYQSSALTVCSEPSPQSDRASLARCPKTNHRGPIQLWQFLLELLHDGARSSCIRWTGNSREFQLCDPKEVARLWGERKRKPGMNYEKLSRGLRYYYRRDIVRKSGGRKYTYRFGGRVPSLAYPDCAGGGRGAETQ
# Method in brief: as §1
# ELF3 = molecular target: T11, ELF3 (Homo sapiens, UniProt P78545 1-371); details: protein: recombinant; tags: N-terminal GST; dsDNA, one strand shown
# T11 sequence: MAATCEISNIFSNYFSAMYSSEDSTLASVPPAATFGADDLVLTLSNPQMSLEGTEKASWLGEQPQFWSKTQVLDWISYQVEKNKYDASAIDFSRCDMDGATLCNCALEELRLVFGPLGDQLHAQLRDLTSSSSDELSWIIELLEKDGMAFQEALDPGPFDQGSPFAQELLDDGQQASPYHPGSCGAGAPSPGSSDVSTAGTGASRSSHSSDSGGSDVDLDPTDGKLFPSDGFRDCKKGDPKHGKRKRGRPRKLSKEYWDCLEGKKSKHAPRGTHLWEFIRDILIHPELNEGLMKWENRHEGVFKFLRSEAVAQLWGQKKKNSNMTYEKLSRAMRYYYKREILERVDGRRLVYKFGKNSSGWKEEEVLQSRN
# Method in brief: as §1
# CRX = CRX (Homo sapiens, UniProt O43186 1-299); details: protein: recombinant; tags: N-terminal GST; dsDNA, one strand shown
# Method in brief: as §1
# ETV1 = ETV1 (Homo sapiens, UniProt P50549 1-477); details: protein: recombinant; tags: N-terminal GST; dsDNA, one strand shown
# Method in brief: as §1
# Chain of ETV5 (P41161 whole entry): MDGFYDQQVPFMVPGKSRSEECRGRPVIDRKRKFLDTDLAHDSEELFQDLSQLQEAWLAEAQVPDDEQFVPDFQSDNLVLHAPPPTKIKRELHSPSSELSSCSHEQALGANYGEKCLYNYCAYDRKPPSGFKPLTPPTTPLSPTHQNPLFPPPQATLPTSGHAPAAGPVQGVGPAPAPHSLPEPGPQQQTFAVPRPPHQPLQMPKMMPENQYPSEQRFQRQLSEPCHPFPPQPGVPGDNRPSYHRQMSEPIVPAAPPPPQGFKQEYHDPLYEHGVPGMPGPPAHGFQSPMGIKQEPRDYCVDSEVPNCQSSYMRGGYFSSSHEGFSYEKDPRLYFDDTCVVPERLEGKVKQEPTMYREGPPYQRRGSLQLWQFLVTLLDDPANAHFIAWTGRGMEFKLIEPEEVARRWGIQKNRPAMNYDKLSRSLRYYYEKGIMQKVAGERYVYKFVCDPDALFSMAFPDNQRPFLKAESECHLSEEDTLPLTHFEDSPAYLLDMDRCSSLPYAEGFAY
# Chain of SPIB (Q01892 whole entry): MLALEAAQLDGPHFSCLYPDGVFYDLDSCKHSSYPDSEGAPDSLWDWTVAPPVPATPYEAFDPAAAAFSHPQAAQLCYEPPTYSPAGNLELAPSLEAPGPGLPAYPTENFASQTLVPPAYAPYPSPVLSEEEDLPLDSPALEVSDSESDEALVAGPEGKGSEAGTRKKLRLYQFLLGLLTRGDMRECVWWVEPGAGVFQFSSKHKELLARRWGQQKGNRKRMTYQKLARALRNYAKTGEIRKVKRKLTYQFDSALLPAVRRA
# Chain of ELF4 (Q99607 whole entry): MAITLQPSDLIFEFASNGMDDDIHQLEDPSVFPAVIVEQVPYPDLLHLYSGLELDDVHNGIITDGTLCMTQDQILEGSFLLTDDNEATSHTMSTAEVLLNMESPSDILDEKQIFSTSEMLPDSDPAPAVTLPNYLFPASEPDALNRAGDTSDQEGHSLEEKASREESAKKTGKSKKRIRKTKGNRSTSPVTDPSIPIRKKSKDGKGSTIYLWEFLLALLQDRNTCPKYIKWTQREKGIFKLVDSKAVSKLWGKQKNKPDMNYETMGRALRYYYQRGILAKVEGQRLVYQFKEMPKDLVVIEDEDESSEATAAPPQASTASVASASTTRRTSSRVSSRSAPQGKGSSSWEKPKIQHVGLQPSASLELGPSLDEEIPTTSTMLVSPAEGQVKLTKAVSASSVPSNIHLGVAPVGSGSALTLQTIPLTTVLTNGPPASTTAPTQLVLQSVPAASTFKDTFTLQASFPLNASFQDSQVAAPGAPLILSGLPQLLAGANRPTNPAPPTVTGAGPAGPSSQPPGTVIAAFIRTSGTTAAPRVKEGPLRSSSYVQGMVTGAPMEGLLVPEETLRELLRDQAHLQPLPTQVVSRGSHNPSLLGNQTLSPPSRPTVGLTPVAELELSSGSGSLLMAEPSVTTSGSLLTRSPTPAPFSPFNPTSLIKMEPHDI
# Chain of HSF1 (Q00613 whole entry): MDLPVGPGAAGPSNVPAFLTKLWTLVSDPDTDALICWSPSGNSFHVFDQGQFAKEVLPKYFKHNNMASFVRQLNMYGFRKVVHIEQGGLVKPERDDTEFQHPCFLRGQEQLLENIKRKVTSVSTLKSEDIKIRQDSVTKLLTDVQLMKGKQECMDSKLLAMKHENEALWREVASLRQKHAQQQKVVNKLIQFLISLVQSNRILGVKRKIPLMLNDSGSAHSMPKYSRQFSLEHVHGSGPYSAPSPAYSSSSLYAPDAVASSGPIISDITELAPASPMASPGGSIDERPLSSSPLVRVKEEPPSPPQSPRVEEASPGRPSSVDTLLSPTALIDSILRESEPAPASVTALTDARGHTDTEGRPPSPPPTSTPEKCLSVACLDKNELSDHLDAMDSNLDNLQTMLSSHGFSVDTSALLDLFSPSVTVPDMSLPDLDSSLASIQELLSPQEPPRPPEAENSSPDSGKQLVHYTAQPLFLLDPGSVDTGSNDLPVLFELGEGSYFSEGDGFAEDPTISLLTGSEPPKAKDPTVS
# Chain of CRX (O43186 whole entry): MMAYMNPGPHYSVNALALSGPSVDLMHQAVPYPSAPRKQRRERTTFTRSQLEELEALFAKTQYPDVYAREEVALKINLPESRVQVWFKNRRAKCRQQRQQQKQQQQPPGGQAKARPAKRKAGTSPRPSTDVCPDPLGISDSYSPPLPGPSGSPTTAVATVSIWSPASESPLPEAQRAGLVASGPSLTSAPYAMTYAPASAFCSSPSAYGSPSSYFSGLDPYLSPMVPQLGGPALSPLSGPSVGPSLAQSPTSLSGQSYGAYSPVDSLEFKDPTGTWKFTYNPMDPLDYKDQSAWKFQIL
# Chain of ELF1 (P32519 whole entry): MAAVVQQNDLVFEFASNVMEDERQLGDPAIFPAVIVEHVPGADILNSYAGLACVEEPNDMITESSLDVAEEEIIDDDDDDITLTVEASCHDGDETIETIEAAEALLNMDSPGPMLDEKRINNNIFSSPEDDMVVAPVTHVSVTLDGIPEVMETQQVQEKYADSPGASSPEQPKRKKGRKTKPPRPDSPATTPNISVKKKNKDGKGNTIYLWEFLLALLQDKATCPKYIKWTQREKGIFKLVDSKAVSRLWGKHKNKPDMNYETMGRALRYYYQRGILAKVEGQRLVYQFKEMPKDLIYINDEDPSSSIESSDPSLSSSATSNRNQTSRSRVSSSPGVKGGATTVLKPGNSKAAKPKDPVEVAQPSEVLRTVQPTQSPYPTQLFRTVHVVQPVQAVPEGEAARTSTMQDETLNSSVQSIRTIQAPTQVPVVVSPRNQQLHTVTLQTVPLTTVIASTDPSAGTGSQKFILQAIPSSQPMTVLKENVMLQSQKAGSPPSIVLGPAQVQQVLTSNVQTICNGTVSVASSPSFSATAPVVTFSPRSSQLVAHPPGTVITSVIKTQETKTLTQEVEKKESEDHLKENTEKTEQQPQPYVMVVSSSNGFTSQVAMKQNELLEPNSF
# Chain of ETV1 (P50549 whole entry): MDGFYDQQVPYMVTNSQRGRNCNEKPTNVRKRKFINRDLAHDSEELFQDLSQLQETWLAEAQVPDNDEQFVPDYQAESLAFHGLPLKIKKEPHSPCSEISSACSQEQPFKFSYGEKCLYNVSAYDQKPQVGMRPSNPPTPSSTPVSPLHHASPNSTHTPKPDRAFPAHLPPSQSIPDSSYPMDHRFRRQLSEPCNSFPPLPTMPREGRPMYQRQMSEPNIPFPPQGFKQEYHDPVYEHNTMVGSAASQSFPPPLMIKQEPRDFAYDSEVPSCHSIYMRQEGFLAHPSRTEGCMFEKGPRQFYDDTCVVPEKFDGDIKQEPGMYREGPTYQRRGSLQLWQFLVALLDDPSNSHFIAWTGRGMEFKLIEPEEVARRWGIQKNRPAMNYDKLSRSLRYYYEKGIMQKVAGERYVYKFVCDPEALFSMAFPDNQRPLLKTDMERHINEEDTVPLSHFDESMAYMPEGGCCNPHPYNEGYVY
sequence,measurement,setting,value
ATTGCC,binding signal,FLI1,"1.28 fold enrichment (6-mer frequency, TF over GST control)"
same,binding signal,ELK1,"1.27 fold enrichment (6-mer frequency, TF over GST control)"
same,binding signal,GABPA,"1.28 fold enrichment (6-mer frequency, TF over GST control)"
same,binding signal,ERG,"1.14 fold enrichment (6-mer frequency, TF over GST control)"
same,binding signal,ELF1,"1.21 fold enrichment (6-mer frequency, TF over GST control)"
same,binding signal,EHF,"1.24 fold enrichment (6-mer frequency, TF over GST control)"
same,binding signal,SPI1,"1.15 fold enrichment (6-mer frequency, TF over GST control)"
same,binding signal,SPIB,"1.26 fold enrichment (6-mer frequency, TF over GST control)"
same,binding signal,ELK3,"1.15 fold enrichment (6-mer frequency, TF over GST control)"
same,binding signal,FEV,"1.25 fold enrichment (6-mer frequency, TF over GST control)"
same,binding signal,ETV5,"1.28 fold enrichment (6-mer frequency, TF over GST control)"
same,binding signal,HSF1,"1.09 fold enrichment (6-mer frequency, TF over GST control)"
same,binding signal,SPIC,"1.29 fold enrichment (6-mer frequency, TF over GST control)"
same,binding signal,ELF4,"1.3 fold enrichment (6-mer frequency, TF over GST control)"
same,binding signal,ELK4,"1.14 fold enrichment (6-mer frequency, TF over GST control)"
same,binding signal,ETV2,"1.12 fold enrichment (6-mer frequency, TF over GST control)"
same,binding signal,ELF3,"1.24 fold enrichment (6-mer frequency, TF over GST control)"
same,binding signal,CRX,"1.09 fold enrichment (6-mer frequency, TF over GST control)"
same,binding signal,ETV1,"1.2 fold enrichment (6-mer frequency, TF over GST control)"
